EPAC1 antag – qHTS for Antagonist of cAMP-regulated guanine nucleotide exchange factor 3 (EPAC1): primary screen; Rap guanine nucleotide exchange factor 3 (Homo sapiens), O95398; EPAC1 GEF assay, Rap1b-BODIPY-GDP exchange fluorescence; Potency, µM (series often up to 115 µM), most hits filed as inhibitors; 0.14% of 360,000 active; further: nearly all actives have a fitted effect of over 50% in size
EPAC2 ag – qHTS for Agonist of cAMP-regulated guanine nucleotide exchange factor 4 (EPAC2): primary screen | Rap guanine nucleotide exchange factor 4 (Homo sapiens), Q8WZA2 | EPAC2 activation, biochemical qHTS; response scale: 100% = 6.5 mM cAMP response | Potency, µM (series often up to 154 µM), usual class: activators | 0.079% of 360,000 active | AID 720711, 2013; further: nearly all actives have a fitted effect of over 50% in size
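EPAC2 (100 nM) mixed with Rap1B loaded with BODIPY-GDP (250 nM) plus 50 uM unlabeled GDP; compounds pinned in, 5 min RT, then read every 5 min for 30 min (ex 480, em 540 nm). Normalized to cAMP control.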
EPAC1 agonist – qHTS for Agonist of cAMP-regulated guanine nucleotide exchange factor 3 (EPAC1): primary screen; Rap guanine nucleotide exchange factor 3 (Homo sapiens), O95398; EPAC1 agonist qHTS, biochemical assay; response scale: 100% = response to 6.5 mM cAMP; Potency, µM (doses to about 154 µM), actives largely listed as activators; 0.073% of 360,000 active; AID 720707, 2013; further: nearly all actives have a fitted effect of over 60% in size
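Multi-concentration qHTS readout: loss of Rap1B-bound BODIPY-GDP fluorescence driven by 100 nM EPAC1 with excess GDP (50 uM), monitored kinetically at room temperature; agonist response expressed relative to 6.5 mM cAMP.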
USP1-UAF1 inh – Inhibitors of USP1/UAF1: Primary Screen. Ubiquitin carboxyl-terminal hydrolase 1 (Homo sapiens), O94782. recombinant USP1/UAF1, Ub-Rhodamine cleavage fluorescence. Potency, µM (doses to about 57.1 µM), hits mostly inhibitors. 0.23% of 390,000 active; further: nearly all actives have a fitted effect of over 60% in size
Target sequence (O94782 whole entry, looked up): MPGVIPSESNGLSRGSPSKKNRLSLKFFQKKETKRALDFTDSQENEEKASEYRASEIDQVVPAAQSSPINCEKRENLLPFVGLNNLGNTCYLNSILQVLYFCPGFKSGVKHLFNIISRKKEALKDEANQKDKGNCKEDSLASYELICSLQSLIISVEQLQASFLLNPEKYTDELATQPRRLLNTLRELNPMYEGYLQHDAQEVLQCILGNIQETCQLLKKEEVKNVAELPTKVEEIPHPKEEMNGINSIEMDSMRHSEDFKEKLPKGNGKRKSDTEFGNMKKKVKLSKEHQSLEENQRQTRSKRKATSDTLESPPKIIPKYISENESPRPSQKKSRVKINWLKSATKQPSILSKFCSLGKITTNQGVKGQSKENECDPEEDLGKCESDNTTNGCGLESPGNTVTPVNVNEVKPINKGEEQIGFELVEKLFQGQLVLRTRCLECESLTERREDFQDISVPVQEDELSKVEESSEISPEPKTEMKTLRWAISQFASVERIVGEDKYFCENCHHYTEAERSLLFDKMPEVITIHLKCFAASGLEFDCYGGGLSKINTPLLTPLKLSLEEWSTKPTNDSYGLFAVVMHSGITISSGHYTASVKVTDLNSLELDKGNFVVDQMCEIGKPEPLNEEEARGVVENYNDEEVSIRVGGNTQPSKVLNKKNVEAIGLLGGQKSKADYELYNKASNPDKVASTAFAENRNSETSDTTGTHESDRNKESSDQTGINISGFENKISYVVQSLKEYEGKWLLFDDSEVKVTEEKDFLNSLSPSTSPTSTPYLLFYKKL
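In this screen, compounds sit with the deubiquitinase complex (1nM) for 15 min at room temperature before Ub-Rho is added at 150nM final. Fluorescence rise is then followed for 6 reads every 60 seconds.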
EPAC2 antagonist – qHTS for Antagonist of cAMP-regulated guanine nucleotide exchange factor 2 (EPAC2): primary screen; EPAC2 GEF exchange of Rap1B-BODIPY-GDP, fluorescence; Potency, µM (series often up to 114 µM), actives largely listed as inhibitors; 0.18% of 360,000 active; AID 720708, 2013; further: nearly all actives have a fitted effect of over 45% in size
A number is an active result; n = inactive; u = inconclusive; x = not tested or not shown. Rows were chosen to be rich in hits. Some 0.44% of all compounds tested hit in one or more screens of this group. The call rests on the fitted dose curve; in most records, active means well fitted curve in the direction sought with a large enough effect; inconclusive means small, poorly fitted or top-dose-only effect, or another doubt; inactive means no such curve, though single readings can be large; an effect the other way counts as inactive or inconclusive.

SMILES | EPAC1 antag | EPAC2 ag | EPAC1 agonist | USP1-UAF1 inh | EPAC2 antagonist
CN(C)c1ccc(/C=C2\C(=N)N3N=C(CC(=O)N4CCCCC4)SC3=NC2=O)cc1 | n | 100µM | n | n | n
CC(=O)N1CCc2cc(S(=O)(=O)NC(Cc3ccccc3)C(=O)Nc3cc(C)ccc3C)ccc21 (configuration not stated) | x | x | x | n | x
COc1ccc(CNC(=O)C2CCN(c3nnc(-n4cccc4CNc4ccc(C)cc4)s3)CC2)c(OC)c1 | x | x | x | n | x
Cc1cccc(N(C)S(=O)(=O)c2cc3[nH]c(=O)c(=O)[nH]c3cc2C)c1 | x | x | x | n | x
CC1(C)CC(=O)C2=C(C1)Nc1ccccc1S2 | n | n | n | u | n
Cc1ccc(/C=C2\S/C(=N/S(=O)(=O)c3cccs3)NC2=O)cc1 | 39.8µM | n | n | u | u
O=C1NC(=S)SC1=Cc1ccc(F)cc1 | n | n | n | n | n
CC1=CC2=C(C=O)C(=O)C(C)(O)C(O)C2=CO1 (configuration not stated) | u | n | n | n | 50µM
Cc1ccc(N2C(=O)c3cccc4c([N+](=O)[O-])ccc(c34)C2=O)c2cccnc12 | n | n | n | n | n
COc1ccc(-c2ccc(NS(=O)(=O)c3ccc(C(C)=O)cc3)cc2)nn1 | x | x | x | n | x
Nc1cc2nsnc2cc1Br | u | n | n | 4.5µM | u
COC(=O)c1cn(C(=O)c2cc(OC)c(OC)c(OC)c2)c2ccccc12 | n | n | n | n | 17.8µM
Cc1cc(NC2=CC(=O)C(=O)c3ccccc32)no1 | u | n | n | 2.5µM | u
CCc1cc2c(cc3c(=O)n(CC(=O)N4CCCCC4)ncn32)s1 | x | x | x | n | x
CCC1CN(C(=O)N2CCC(C(=O)NCc3cc(OC)ccc3OC)CC2)c2ccccc2O1 (configuration not stated) | x | x | x | n | x
CCOc1ccc(CNC(=O)Cn2ncc3c(=O)oc4ccc(C)cc4c32)cc1 | x | x | x | n | x
Oc1ccc2ccccc2c1N=Nc1ccccc1F | n | n | n | n | n
CC(C)OC1(c2ccccc2)OC(=O)c2ccccc21 (configuration not stated) | n | n | n | n | 35.5µM
CCN1CC=C2C(C#N)=C(N)C(C#N)(C#N)C(CCc3ccccc3)C2C1 (configuration not stated) | u | 50µM | 100µM | 22µM | 45µM
O=C(COC(=O)/C=C/c1cccs1)Nc1ccc(F)cc1 | n | n | n | n | n
COc1cc2c3nnc(-c4ccccc4)c-3cn(Cc3ccc(F)cc3)c2cc1OC | n | n | n | n | 71µM
Cc1ccc(S(=O)(=O)/N=C2/NC(=O)/C(=C\c3cc(Br)cc(Br)c3O)S2)cc1 | u | n | n | u | 79.4µM
COC(=O)c1sccc1S(=O)(=O)N(CC(=O)NCc1ccc(C)cc1)c1ccccc1 | x | x | x | n | x
CCOC(=O)c1c(NC(=O)c2ccco2)n(C2CCCCC2)c2nc3ccccc3nc12 | n | n | n | 15.8µM | n
Cc1nc(C)c(-c2ccc(SCC(=O)Nc3ccc(Cl)c(Cl)c3)nn2)s1 | x | x | x | n | x
SMILES | EPAC1 antag | EPAC2 ag | EPAC1 agonist | USP1-UAF1 inh | EPAC2 antagonist
CCN1C/C(=C/c2ccc(N3CCOCC3)cc2)C(=O)/C(=C/c2ccc(N3CCOCC3)cc2)C1 | n | 89µM | 63µM | u | n
COc1cccc(CNC(=O)c2cc3c(=O)oc4ccc(C)cc4c3s2)c1 | x | x | x | n | x
COC(=O)c1ccc(NC(=O)Cc2coc3cc(C)ccc23)cc1 | x | x | x | n | x
CSc1ccc(CCNC(=O)CCc2c(C)nc3cc(-c4ccccc4)nn3c2C)cc1 | x | x | x | n | x
O=C(Nc1cccc(F)c1)C1CCN(S(=O)(=O)c2ccc3[nH]c4c(c3c2)CCCCC4)CC1 | x | x | x | n | x
Cc1oc2c(c1C(=O)O)C(=O)c1ccccc1C2=O | n | n | n | 28µM | n
Cn1cc(/C=C2\SC(=S)N(NC(=O)c3ccccc3Cl)C2=O)c2ccccc21 | n | u | 100µM | u | n
Cc1cccc2nc(-c3ccccn3)c(Nc3ccccc3)n12 | x | x | x | n | x
c1coc(-c2nnc(-c3ccco3)nn2)c1 | u | n | n | 25.1µM | n
Cc1ccc(C)c(-n2c(CCC(=O)O)ccc2-c2ccc(Cl)cc2)c1 | x | x | x | n | x
Cc1ccc(S(=O)(=O)/N=C2\C=C(Nc3cccc(C(=O)O)c3)C(=O)c3ccccc32)c(C)c1 | u | n | n | 10µM | u
CCc1cccc(NC(=O)COC(=O)/C=C/c2cccs2)c1 | n | n | 112µM | n | n
CC(=O)NC(c1ccccc1)c1nc(-c2cccnc2)cs1 (configuration not stated) | n | n | n | x | n
c1ccc(-n2nnnc2-n2ccnc2)cc1 | n | 10µM | n | n | n
CCOC1(c2ccccc2)OC(=O)c2ccccc21 (configuration not stated) | n | n | n | n | u
COc1cc2c3nnc(-c4ccc(F)cc4)c-3cn(Cc3cccc(C)c3)c2cc1OC | n | u | n | 32µM | n
COc1ccc(-n2c(=O)c(CCC(=O)N3CCN(c4cccc(OC)c4)CC3)nc3ccccc32)cc1 | n | n | n | n | n
Cc1ccc(C)c(N2CCN(C(=O)C(CC(C)C)NS(=O)(=O)c3ccc4nc(C)sc4c3)CC2)c1 (configuration not stated) | x | x | x | n | x
CC(C)(C)NC(=O)c1ccc2nc(CCc3ccccc3)oc2c1 | x | x | x | n | x
CC(C)c1nn2c(=O)cc(COC(=O)c3ccc(NC(=O)c4ccccc4Cl)cc3)nc2s1 | x | x | x | n | x
Cc1ccc2nc(/C(C#N)=C\c3ccc(N4CCOCC4)o3)[nH]c2c1 | n | 40µM | u | 25µM | n
CCCc1cc2c(cc1N(C)S(=O)(=O)c1ccccc1)OCO2 | n | n | n | n | 28.2µM
O=C1CC(c2ccccc2)=NN1c1nc(-c2ccccc2)cs1 | u | n | n | n | n
CCCN1C=CC(=CC=C(C#N)C#N)C=C1 | n | n | n | 22µM | n
N#C/C(=C\c1ccc(N2CCOCC2)o1)C(=O)NCCc1ccccc1 | n | n | n | u | n
COc1ccc(/C=C2\C(=O)NC(=O)c3ccccc32)cc1OC | u | n | n | 1.8µM | n
Cc1nn(-c2ccc(N3CCCC3)nn2)c(C)c1CCC(=O)N1CCN(c2ccc(F)cc2)CC1 | x | x | x | n | x
C/C(=C\C(=O)c1ccccc1)Nc1ccc(O)cc1 | 70.8µM | n | n | n | n

Screening results (PubChem BioAssay)
